Rows were chosen to be rich in hits. Some 2.3% of all compounds tested hit in one or more screens of this group.
MBD2 inh – MBD2-methylated oligo binding inhibition; TR-FRET, MBD2 binding to methylated oligonucleotide; AID 686964; inhibition, % at 4.4 µM; 0.31% of 370,000 active; in the data active = inhibition above about 13%
LEDGF integ inh – blocks HIV-1 LEDGF/p75-dependent DNA integration. TR-FRET IN-LEDGF/p75 DNA integration, Eu/Cy5. inhibition, % at 3.7 µM. 0.64% of 370,000 active. AID 743269;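 active = inhibition above the screen-wide mean plus 3 SD, cut at about 13% in these data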;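 note: signal is the Cy5 over europium emission ratio at 671 and 618 nm; 0% = plate median of compound wells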
UHRF1 MBD2 ctr – human UHRF1 methylated DNA binding inhibitors; AID 687016; inhibition, % at 4.4 µM; Q96T88; UHRF1 binding to methylated oligo, TR-FRET; 0.75% of 370,000 active; in the data active = inhibition above about 21%;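 note: UHRF1 SRA domain binding a hemimethylated CpG hairpin DNA probe; 0% = median of test compound wells and 100% = reference inhibitor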
PLCg1 inh – blocks human PLC-gamma1 enzyme activity. purified PLC-gamma1, fluorogenic substrate, fluorescence. inhibition, % at 12.2 µM. 0.84% of 370,000 active. AID 720700. P19174; in the data active = inhibition above about 9.5%
Target sequence (P19174 whole entry, looked up): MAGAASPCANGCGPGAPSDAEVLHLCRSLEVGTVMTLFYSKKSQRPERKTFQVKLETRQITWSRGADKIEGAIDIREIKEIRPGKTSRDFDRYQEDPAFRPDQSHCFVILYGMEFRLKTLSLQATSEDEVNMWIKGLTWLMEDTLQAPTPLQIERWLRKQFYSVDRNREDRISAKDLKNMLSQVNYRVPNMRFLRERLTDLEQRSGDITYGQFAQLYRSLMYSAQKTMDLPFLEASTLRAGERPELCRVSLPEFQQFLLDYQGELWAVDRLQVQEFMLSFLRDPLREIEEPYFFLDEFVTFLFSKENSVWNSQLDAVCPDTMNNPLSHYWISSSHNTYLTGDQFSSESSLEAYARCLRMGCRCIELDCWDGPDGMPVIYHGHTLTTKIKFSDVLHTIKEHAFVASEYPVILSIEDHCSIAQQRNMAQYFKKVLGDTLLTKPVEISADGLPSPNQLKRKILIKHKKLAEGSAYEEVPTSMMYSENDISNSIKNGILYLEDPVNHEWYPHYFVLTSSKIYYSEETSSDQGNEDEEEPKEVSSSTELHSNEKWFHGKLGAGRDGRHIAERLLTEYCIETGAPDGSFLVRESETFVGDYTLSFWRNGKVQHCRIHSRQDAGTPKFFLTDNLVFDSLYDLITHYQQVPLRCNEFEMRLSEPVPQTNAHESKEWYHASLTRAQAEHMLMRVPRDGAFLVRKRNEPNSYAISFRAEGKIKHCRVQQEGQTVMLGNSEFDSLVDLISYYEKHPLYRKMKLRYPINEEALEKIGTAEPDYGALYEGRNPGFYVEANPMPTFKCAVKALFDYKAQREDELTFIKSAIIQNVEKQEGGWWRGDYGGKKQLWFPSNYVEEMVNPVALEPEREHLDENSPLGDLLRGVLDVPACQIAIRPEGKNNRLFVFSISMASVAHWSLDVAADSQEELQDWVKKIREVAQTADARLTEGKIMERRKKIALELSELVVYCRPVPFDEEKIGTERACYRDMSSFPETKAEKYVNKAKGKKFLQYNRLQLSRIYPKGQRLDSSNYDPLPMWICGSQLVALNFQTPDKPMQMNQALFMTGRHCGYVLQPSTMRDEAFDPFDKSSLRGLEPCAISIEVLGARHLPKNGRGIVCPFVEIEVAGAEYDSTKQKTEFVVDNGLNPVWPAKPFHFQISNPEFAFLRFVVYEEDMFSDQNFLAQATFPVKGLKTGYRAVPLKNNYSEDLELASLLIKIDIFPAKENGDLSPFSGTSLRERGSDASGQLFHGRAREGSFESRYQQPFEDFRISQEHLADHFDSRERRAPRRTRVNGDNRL
PLC-beta3 inh – blocks human PLC-beta3 enzyme activity | Purified PLC-beta3, fluorogenic substrate, fluorescence | inhibition, % at 12.2 µM | 0.18% of 370,000 active | AID 720704;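 note: 0% = median of compound wells on plate and 100% = full blocker control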
PLCg1 ctr – inhibits human PLC-gamma1 in PLC-beta3 counter-screen. purified PLC-gamma1, fluorogenic substrate, fluorescence. inhibition, % at 12.3 µM. shares compounds with PLCg1 inh. 3.1% of 3,300 active; in the data active = inhibition above about 9.5%
PLCb3 confirm – human PLC-beta3 inhibition, confirmation; inhibition, % at 12.3 µM; purified PLC-beta3, fluorogenic substrate fluorescence; 1% of 3,300 active; shares compounds with PLCg1 inh
The depositor's hits bear a star; . = no result given. Cut-off read from the data, not from the text of the source, unless noted: active = inhibition above about 11%; inactive = the rest.

SMILES	MBD2 inh	LEDGF integ inh	UHRF1 MBD2 ctr	PLCg1 inh	PLC-beta3 inh	PLCg1 ctr	PLCb3 confirm
CCNc1nc(NC(C)C)nc(N(C#N)C(C)C(=O)N(C)C)n1 (configuration not stated)	4	0	4	0	0	.	.
O=C(CC1SCCNC1=O)Nc1cc(Cl)cc(Cl)c1 (configuration not stated)	-1	1	3	3	12*	2	-3
O=C1c2c(O)cccc2C(C2OC(CO)[C@@H](O)[C@H](O)[C@H]2O)c2cc(CO)cc(O)c21 (some centres not stated)	0	2	-7	-5	-11	.	.
CN(C)S(=O)(=O)c1ccc(NC(=O)COC(=O)CC2CC3CCC2C3)cc1 (configuration not stated)	-2	3	9	9.8*	3	-7	-3
COc1cc(C(=O)Nc2cc(C)ccn2)cc(OC)c1OC	-1	-3	0	4	-2	.	.
COCCC(=O)N1CCC(Oc2ccc(C(=O)N3CCCC(OC)C3)cc2)CC1 (configuration not stated)	-3	-3	0	4	12*	-1	-7
Cc1cc(C(=O)N/N=C/C=C/c2cccc([N+](=O)[O-])c2)n[nH]1	-6	4	-9	11*	10	3	4
C(=N\N1CCN(c2ccccn2)CC1)/c1ccccn1	-3	5	-2	9.7*	3	-2	1
O=C1C[C@H](c2ccc3ccccc3c2)N=C2N1/C(=C\c1ccccc1)[C@@H](c1ccccc1C(F)(F)F)N2Cc1ccc2c(c1)OCO2	-4	1	-3	2	3	.	.
Cc1c(CN(C)C(=O)c2ccc(Br)o2)cnn1C	-10	4	4	12*	5	-7	-5
Nc1nc(SCC(=O)Nc2ccccc2-c2ccccc2)n[nH]1	5	-3	-2	-2	1	.	.
COc1ccc(C)cc1S(=O)(=O)Nc1ccccc1C	-3	9	-1	11*	10	-6	-4
COC(=O)CN1CC(=O)N(c2ccccc2)C1=S	4	-5	2	10*	-3	0	-5
COc1ccc(COC[C@H](C)N2C[C@@H](C)[C@H](CN(C)S(=O)(=O)c3ccc(F)cc3)OCCCC[C@H](C)Oc3ccc(NC(=O)Nc4ccccc4)cc3C2=O)cc1	2	-1	4	-1	-3	.	.
CCOc1ccc(CCNC(=O)CS(=O)Cc2nc(-c3ccccc3Cl)oc2C)cc1OCC (configuration not stated)	-1	-1	0	2	-5	.	.
CCN1CCN(c2nc(N)c([N+](=O)[O-])c(Nc3ccc(C)c(C)c3)n2)CC1	-2	3	-4	2	0	.	.
O=C(NCc1ccc(F)c(F)c1)C1C2C=CC3(CN(Cc4ccccc4)C(=O)C13)O2 (configuration not stated)	5	-1	-3	2	0	.	.
CC(C)CN1C(=O)[C@@]2(CC(=O)N(C)C2c2ccccc2)c2cc(-n3cc(CCc4ccccc4)nn3)ccc21 (some centres not stated)	-2	7	0	10*	1	-2	0
O=C(NC1CCCN(Cc2ccc(Cl)cc2)C1)c1ccnc(Cl)c1 (configuration not stated)	-1	8	0	11*	-13	-8	-2
COC(=O)c1ccc2nc(-c3ccccc3)c(Cc3ccccc3C(F)(F)F)n2c1	-1	2	2	-3	-10	.	.
COc1ccc(-c2nnc(SCC(=O)NCc3cccs3)n2CC(C)C)cc1	5	2	8	10*	9	-3	1
C[C@@H]1[C@@H](c2ccccc2)c2cc3ccccc3nc2-c2nc3ccccc3cc2[C@@H]1C(=O)N1CCCC1	2	2	0	-3	-5	.	.
O=C(OCC(=O)C12CC3CC(CC(C3)C1)C2)c1ccc(O)cc1O	-6	1	0	10*	3	2	3
